# Compounds with a hit are over-represented: about 12% of the library has one in this group of screens.
# USP28 block – blocks human USP28 ubiquitin-rhodamine cleavage | Q96RU2 | purified USP28, Ub-rhodamine cleavage fluorescence, 30 min | inhibition, % at 25 µM | hit rate 3% among 47,000 | AID 1645857
# USP30 inh – blocks human USP30 ubiquitin-rhodamine cleavage; Q70CQ3; inhibition, % at 25 µM; purified USP30, Ub-rhodamine cleavage fluorescence; hit rate 5.3% among 47,000
# OTUD3 inh – human OTUD3 deubiquitinase inhibition. hit rate 0.7% among 47,000. Q5T2D3. inhibition, % at 25 µM. purified OTUD3, Ub-rhodamine fluorescence, 2 h
# USP17 inh – human USP17-like deubiquitinase inhibition; A8MUK1; purified USP17, Ub-rhodamine cleavage fluorescence, 3 h; inhibition, % at 50 µM; hit rate 6.5% among 47,000; AID 1645855
# An asterisk follows results filed as active; i = inactive; . = no result shown. Rule as the data show it: active = inhibition above about 30%; inactive = the rest.
SMILES,USP28 block,USP30 inh,OTUD3 inh,USP17 inh
Cc1cc(NS(=O)(=O)c2ccc(NC(=O)COc3ccc(Cl)cc3)cc2)no1,5,10,-3,3
CCCN1CCN(C(=O)c2nc(N3CCC(C)CC3)c3cn(C)nc3n2)CC1,-17,-36,-14,-18
CCn1c(COc2ccc(OC)cc2)nnc1SCc1ccccc1Cl,25,32*,20,19
Cc1ccc(NC(=O)c2cccc(-n3cnnc3)n2)cc1,.,.,3,4
CCOC(=O)Cn1c(-c2ccc(Cl)cc2)ccc(C#N)c1=O,16,30*,14,14
Cc1occc1-c1nnc(SCC(=O)Nc2ccc3[nH]c(=O)[nH]c3c2)n1C,-2,-14,-10,45*
Cc1cc(NC(=O)Cn2c(=O)n(CCCCC(=O)NCc3ccco3)c(=O)c3ccccc32)ccc1Br,0,5,18,64*
COc1ccc(C)cc1NC(=O)c1ccc(N2CCOCC2)nn1,9,54*,4,52*
COc1ccc(NS(=O)(=O)c2cc(NC(=O)CC(=O)c3ccc([N+](=O)[O-])cc3)ccc2Cl)cc1,0,19,-4,49*
CCCn1c(=O)[nH]c2nc(N3CCCCC3)sc2c1=O,-4,-25,8,33*
CN(CCc1noc(-c2ccccc2Cl)n1)C(=O)c1ccc(C#N)cc1,13,31*,10,19
COc1ccc(NC(=O)C2=Cc3ccccc3OC2)cc1,18,34*,10,12
O=C(Nc1ccc(OCC(=O)N2CCOCC2)cc1)c1ccc2c(c1)OCO2,37*,24,14,15
O=C(c1ccco1)N1CCCn2c1nc1ccccc12,-4,-8,-3,0
CCOC(=O)c1ccc(-c2cccc(C(F)(F)F)c2)nc1C,2,6,14,9
Cc1cnc(C2CN(C(=O)c3cc(C4CCCCC4)no3)CCO2)[nH]1 (stereo not drawn),-5,4,-1,2
CCc1ccc(Nc2nc3ccncc3n(Cc3ccccc3)c2=O)cc1,-9,6,2,-5
CCN1CCC2(CC1)OC(=O)C(C)=C2C(=O)NCc1ccc(OC)cc1,2,12,7,7
O=C(Cn1c(=O)n(CCCC(=O)NC2CCCC2)c(=O)c2cc(Cl)ccc21)Nc1cccc(F)c1,-1,37*,-2,3
CCn1c(=O)n(CC(=O)c2ccc(Cl)cc2)c2c(C(N)=O)nc(-c3ccco3)nc21,-15,-82,7,36*
COc1cccc(-c2ocnc2C(=O)Nc2cc(C)ccc2C)c1,-17,0,1,-8
CN1C(=O)COc2cc(-c3noc(C(=O)NCCc4ccccc4)n3)ccc21,13,15,10,9
Cc1cccc(N(CC(=O)NCc2ccccc2)C(=O)CCC(=O)Nc2nccs2)c1C,8,17,-3,3
Cc1cc(-c2cnc(NCc3ccc(F)cc3)nc2-c2ccco2)on1,18,-11,8,33*
O=C(CSc1cc(N2CCCCC2)ncn1)NC1CCCC1,4,18,4,6
SMILES,USP28 block,USP30 inh,OTUD3 inh,USP17 inh
COc1ccccc1C(=O)Nc1ccc(Cc2ccncc2)cc1,35*,30,12,9
Cc1ccc(-n2c(=O)[nH]c3c(C(N)=O)nc(C4CCCCC4)nc32)cc1,-7,9,5,0
Cc1noc(-c2cccn(Cc3cccc(C(F)(F)F)c3)c2=O)n1,76*,14,12,13
Cc1nc(N2CCCC2=O)sc1C(=O)N1CCN(c2ccccc2F)CC1,1,0,10,3
O=C(CSc1ncnc2c1oc1ccccc12)NCC1CCCO1 (stereo not drawn),.,.,-1,2
O=c1c2nnn(Cc3cccc(Cl)c3)c2ncn1Cc1nc(-c2ccc(F)cc2)no1,-1,6,-3,-3
O=c1cc(CN2CCN(Cc3ccccc3)CC2)c2cc3c(cc2o1)CCC3,-22,-4,-10,-20
Cc1cc(Br)ccc1NC(=O)CSc1nc2c(cc1C#N)C(=O)CCC2,-9,-15,-4,.
COc1ccc(NC(=O)Cn2cnc(NC(=O)c3ccccc3)n2)cc1,10,-1,0,46*
CC(C)N1CC[C@@H]2[C@H]1C(=O)NC[C@H](CCC(=O)N1CCCC1)N2C,34*,21,8,-56
Cc1ccc(S(=O)(=O)N2CCC3(CC2)NC(=O)c2ccccc2N3)cc1C,0,5,-1,58*
CC(C)N1CCc2c(C#N)c(NCc3ccco3)n3cnnc3c2C1,-220,i,-144,-168
NC(=O)COC(=O)c1cccnc1Nc1cccc(C(F)(F)F)c1,16,-44,-14,-13
COc1ccccc1Nc1ncc(C(=O)NCc2ccc3c(c2)OCO3)c2ccccc12,5,14,10,32*
COc1ccc(-c2noc(C3CCCN3C(=O)Nc3ccc(C)cc3C)n2)cc1 (stereo not drawn),15,33*,16,14
Cc1ccc2[nH]c(=O)c(-c3nc4ccc(C)cn4c3NCc3ccc(F)cc3)cc2c1,12,2,9,76*
CCc1nc(CN2CCOC(C)(C(=O)N3CCOCC3)C2)c(C)[nH]1 (stereo not drawn),6,30*,4,7
COc1ccc(CN2C(=O)N[C@@H](CCC(=O)Nc3cccc(OC)c3)C2=O)cc1,9,4,11,45*
CC1=C(C(=O)Nc2ccc(C)cc2)C(c2ccncc2)n2c(nc3ccccc32)N1 (stereo not drawn),1,1,-19,-7
CCn1c(=N)n(CCOc2ccc(F)cc2)c2ccccc21,97*,39*,-5,6
Cc1ccc(Cn2nnc(-c3noc(-c4ccc[nH]4)n3)c2C)cc1,62*,22,8,21
COc1ccc(C)cc1NC(=O)c1cc2cccnc2n(C)c1=O,.,.,1,37*
Cc1c(C2CCCN(C(=O)c3ccncc3)C2)n2c(nc1=O)CCC2 (stereo not drawn),-6,-19,-4,-24
CCN(c1ccccc1)S(=O)(=O)c1ccc(C(=O)Nc2cccc(NC(C)=O)c2)cc1,-8,-25,-17,-16
O=C(COc1cccnc1[N+](=O)[O-])N1CCC(Cc2ccccc2)CC1,-4,26,-1,-14
SMILES,USP28 block,USP30 inh,OTUD3 inh,USP17 inh
O=C(c1ccc2nc(C(F)(F)F)[nH]c2c1)N1CCN(c2ccccn2)CC1,1,13,-1,2
COc1ccc(-c2cc3cccn(Cc4ccccn4)c-3n2)cc1,-27,-81,-28,-41
CC(C)(C)c1cc(C(=O)N2CCC3(CC2)CO[C@H]([C@@]2(C)CC[C@@H](C(C)(C)O)O2)C3)n[nH]1,-11,-25,-8,-10
NCCn1nc(C2CCN(C(=O)Cc3ccc(F)cc3)C2)c2cccnc21 (stereo not drawn),-4,21,-4,18
O=C(c1cn(-c2ccccc2)nc1-c1ccc(F)cc1)N1CCN(CCN2CCCC2)CC1,-2,-23,3,-3
COCCNC(=O)c1ccc(-c2ccc(N3CCCCC3)nc2)cc1,23,31*,13,68*
COc1ccc(OC)c(C(C(=O)NC2CCCCC2)N(C(=O)c2ccc3c(c2)OCCO3)c2ccc(C)cc2)c1 (stereo not drawn),22,41*,11,19
C=C1CCC[C@]2(C)C[C@H]3OC(=O)C(CN4CCCCC4CC)[C@H]3CC12 (stereo partly drawn),-1,40*,0,-1

# Source: PubChem
